# Test results taken from PubChem BioAssay AID1063 (University of Pittsburgh Molecular Library Screening Center, 2008).
# Screen size: about 200,000 compounds; about 18,000 (9%) were called active. The sample as a whole holds a higher share of actives than the screen did. Values without a mark were called inactive. Rule as the data show it: active = inhibition above about 50%; inactive = the rest.
# Assay: antileishmanial activity against promastigotes – primary screen (AID 1063);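 also: promastigotes grown with compound for 44 hours at 28 °C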
# Details: Leishmania major promastigotes, resazurin fluorescence viability; at 10 µM; active compounds read high
row,SMILES,inhibition
1,OCCC1CN(Cc2cccc(O)c2)CCN1CCc1ccccc1 (stereo unspecified),-0.63%
2,COc1cc(/C=C/C(=O)OCC(=O)N2CCOCC2)ccc1OCC#N,-11.6%
3,Cc1ccc(NC(=O)COc2ccc(-n3ccnc3)cc2)cc1Cl,86.5% (active)
4,COCCNc1nc2nonc2nc1N(C)Cc1ccc(C)cc1,2.88%
5,COc1ccc(C2Nc3ccccc3C(=O)N2c2ccc(Cl)cc2)cc1Cn1cc([N+](=O)[O-])cn1 (stereo unspecified),53.1% (active)
6,NC(N)=N/N=C/c1ccc(OCc2ccc(Cl)cc2Cl)cc1,101% (active)
7,O=C(COC(=O)CNC(=O)c1ccco1)Nc1ccc(F)cc1,-2.3%
8,CN1CC(c2ccccc2)C2(COc3ccccc3C2=O)C12C(=O)Nc1ccccc12 (stereo unspecified),62.6% (active)
9,N#CCC(=O)N/N=C/c1ccc(SCC(=O)Nc2ccccc2)o1,-1.51%
10,COc1ccc(NC(=O)Nc2ccc3nc(C)c(C)nc3c2)cc1,6.7%
11,CN(C)c1ccc(C=C2C(=O)OC3(CCCC3)OC2=O)cc1,-3.55%
12,CC(C)(C)NC(=O)CN1CCC(NC(=O)C23CC4CC(CC(C4)C2)C3)CC1,3.92%
13,COC(=O)CSc1nc(C2CC2)nc2ccccc12,-7.75%
14,Cc1ccc(OCC(=O)NC(C)c2ccccc2)c([N+](=O)[O-])n1 (stereo unspecified),11.1%
15,S=c1[nH]nc2c3c4c(sc3ncn12)CCCC4,72.6% (active)
16,O=C(CP(=O)(c1ccccc1)c1ccccc1)N1CCOCC1,-9.31%
17,Cc1cc(NC(=O)CSc2nc3cc(Cl)ccc3c(=O)n2Cc2ccco2)no1,4.4%
18,O=C(CNC(=O)COc1ccccc1)NCCc1ccccn1,-2.06%
19,O=c1[nH]c2cccnc2n(CCNc2ncc(C(F)(F)F)cc2Cl)c1=O,-4.9%
20,CC(NC(=S)Nc1ccc(OC(F)F)cc1)c1ccc(F)cc1 (stereo unspecified),36.8%
21,O=C(NC1CCCCC1)c1cc([N+](=O)[O-])ccc1N1CCOCC1,-6.49%
22,CCOc1ccc2[nH]c(=O)c(C(c3nnnn3CCOC)N3CCOCC3)cc2c1 (stereo unspecified),-4.07%
23,CCOc1ccc(-c2ccc(SCC(=O)N3CCOCC3)nn2)cc1,-2.79%
24,Cc1c(C(N)=O)sc2ncn(CCOc3ccccc3)c(=O)c12,15.6%

row,SMILES,inhibition
1,Cc1ccc(-c2noc(CCC(=O)Nc3ccccc3N3CCN(C)CC3)n2)cc1,57.9% (active)
2,CCOc1cnc(C(=O)NNC(=O)c2ccccc2Br)o1,-1.9%
3,CN1CCN(CC(=O)Nc2cccc([N+](=O)[O-])c2)CC1,-5.42%
4,Cc1ccc(SCCC(=O)NCc2ccccn2)cc1,3.06%
5,O=C(N/N=C/c1ccccn1)c1ccc(S(=O)(=O)N2CCCCCC2)cc1,-3.79%
6,Cc1ccc(NC(=O)c2ccc(Oc3ncccn3)cc2)cc1,7.15%
7,CCOc1ccc(NC(=O)CN(C)CC(=O)NC(C)c2ccccc2)cc1OCC (stereo unspecified),-1.35%
8,O=C(CSc1nnc2ccc(-c3ccncc3)nn12)N1CCCCC1,20.4%
9,O=C(CCN1CCCCC1)N=Nc1c(O)[nH]c2ccccc12,11.4%
10,Cc1nnc(SCC(=O)NCc2ccccc2)s1,-9.92%
11,CS(=O)(=O)N(CC(=O)N1CCCC1)Cc1ccccc1,-5.77%
12,Cc1cc(C(=O)Nc2ccccc2N2CCOCC2)c2ccccc2n1,1.07%
13,Cc1ccc(OCCCCN2CCCCC2)c(Br)c1,97.8% (active)
14,CCc1nccn1S(=O)(=O)c1cccc([N+](=O)[O-])c1,33.6%
15,CCCC(=O)NC(C)C(c1cccs1)N1CCN(c2ccccc2)CC1 (stereo unspecified),21.8%
16,Cc1ccccc1Nc1nc(N)nc(CN2CCN(c3ccccn3)CC2)n1,0.34%
17,CC1=NN(C(=O)c2ccc(Br)cc2)C(O)(c2ccccc2)C1 (stereo unspecified),-9.77%
18,O=C(CSc1nnc(-c2c[nH]c3ccccc23)n1-c1ccc(F)cc1)NCc1ccco1,52.5% (active)
19,COc1ccc(C2CC(=O)Nc3sc(=N)c4c(N)c(C#N)c(N)nc4c32)cc1OC (stereo unspecified),-5.32%
20,C=CCNC(=O)/C(=C\c1cccc([N+](=O)[O-])c1)NC(=O)c1ccccc1,-2.62%
21,Cc1ccccc1OCC(=O)Nc1ccc(N2CCN(C(=O)C(C)C)CC2)c(Cl)c1,40.7%
22,CC1CC2=C(CC1/C=N/NC(N)=S)C(C)(C)CCC2 (stereo unspecified),100% (active)
23,CC1CCC(C(C)C)C(=O)/C1=C\c1ccc(NC(=O)CCC(=O)O)cc1 (stereo unspecified),4.09%
24,CNC(=O)NC(=O)C(OC(=O)c1cccc(S(=O)(=O)N2CCCCC2)c1)c1ccccc1 (stereo unspecified),63.2% (active)

row,SMILES,inhibition
1,Cc1ccc2nc(-c3ccc(SCC(=O)Nc4cc(C)on4)nc3)[nH]c2c1,64.8% (active)
2,Cc1c(Br)c([N+](=O)[O-])nn1CC(=O)Nc1sc2c(c1C(=O)OC(C)C)CCC(C)C2 (stereo unspecified),-5.92%
3,CCc1nnc(NC(=O)CCCSc2nc3ccccc3[nH]2)s1,12.7%
4,COc1ccccc1Cn1c(C)nnc1-c1cnn(C)c1N,0.00407%
5,CCOC(=O)Cc1ncccc1C(=O)Nc1ccc(OC(F)(F)F)cc1,-5.35%
6,COc1ccc(C/C(C)=N/NC(=O)c2cc(C)oc2C)cc1,2.67%
7,CN(C)S(=O)(=O)c1cccc(NC(=O)COC(=O)c2cc(=O)[nH]c(=O)[nH]2)c1,-5.88%
8,NC(=O)COc1ccc(NC(=O)c2ccccc2-c2ccccc2)cc1,10.2%
9,N#C/C(=C(\O)CCl)c1nnc2n1CCCCC2,-1.52%
10,CN(CC(=O)NCCc1ccccc1)S(=O)(=O)c1cnc[nH]1,57.7% (active)
11,C/C(=N\N)c1c(-c2ccccc2)c2cc(Br)ccc2[nH]c1=O,-1.92%
12,CCSC1=NCCN1C(=O)c1ccc(S(=O)(=O)N(CC)CC)cc1,2.69%
13,CCc1ccc(-c2nn(-c3ccccc3)cc2CSC(=N)N)cc1,100% (active)
14,O=C(CN1C(=O)/C(=C\c2ccc(C(F)(F)F)cc2)Sc2ccccc21)NCc1ccco1,95.1% (active)
15,CCc1ccc(-n2c(=S)sc3c(=O)n(-c4ccccc4OC)c(=S)[nH]c32)cc1,-0.77%
16,COc1cc(SC)ccc1C(=O)Nc1cc(C)ccn1,25.5%
17,COc1ccc2c(c1)C(SCC(=O)NCc1ccccc1)CC(C)(C)O2 (stereo unspecified),-6.83%
18,Cc1nn(CC#N)c(=O)n1N(C)c1ncc(C(F)(F)F)cc1Cl,-6.01%
19,COCn1c(COc2ccccc2)nc2ccccc21,1.65%
20,Cc1nc2nc[nH]n2c(=O)c1C/C=C/c1ccccc1,-0.45%
21,O=[N+]([O-])c1ccc(N/N=C2/CCCCC2c2ccccn2)c([N+](=O)[O-])c1 (stereo unspecified),2.5%
22,C/C(CC1CC(C)(C)OC1=O)=N/Nc1nc(-c2ccccc2)cs1 (stereo unspecified),55.5% (active)
23,Cc1sc2ncnc(Sc3nc4ccccc4s3)c2c1C,7.91%
24,CC(C)(C)NC(=O)NC(=O)COC(=O)C1(C)CC1(Cl)Cl (stereo unspecified),0.27%

row,SMILES,inhibition
1,O=C(N/N=C1\CCSC1)c1cc(Cl)ccc1O,3.97%
2,COc1ccc(C(=O)NCC(=O)N/N=C/c2ccc([N+](=O)[O-])s2)cc1OC,97% (active)
3,CC1=NN(Cc2ccccc2)C(=O)/C1=C/c1ccc(N(C)C)cc1,-0.65%
4,CCOC(=O)c1ccc(NC(=O)CSc2ncccn2)cc1,0.48%
5,COC(=O)/C(=C1\Oc2ccc(C(C)(C)C)cc2S1)C(F)(F)F,-4.31%
6,CCOC(=O)C1(Cc2cccc(OC)c2)CCCN(S(=O)(=O)c2cccnc2)C1 (stereo unspecified),1.74%
7,Cc1cc(/C=C2\SC(=Nc3ccc(N4CCOCC4)cc3)N(C)C2=O)c(C)n1-c1cccnc1,0.4%
8,COc1ccc(CCNC(=O)CCn2c(=O)c3ccccc3n(CC(=O)NCC3CCCO3)c2=O)cc1OC (stereo unspecified),-3.03%
9,CC1CCCCC1NC(=O)CN1CCC(O)(c2ccc3c(c2)OCO3)CC1 (stereo unspecified),30.1%
10,Cc1cc(C)c(C#N)c(N2CCC(C(N)=O)CC2)n1,-0.97%
11,COc1ccc(C2Nc3ccccc3C(=O)N2Cc2ccccc2)cc1Cn1nnc2ccccc21 (stereo unspecified),97% (active)
12,O=C1c2cccc3c([N+](=O)[O-])ccc(c23)C(=O)N1CC1CCCO1 (stereo unspecified),101% (active)
13,CN(C)CCNC(=O)/C(=C/c1cccc([N+](=O)[O-])c1)NC(=O)c1ccccc1,68.3% (active)
14,CN(C)S(=O)(=O)c1cc(NC(=O)CN2C(=O)NC3(CCCc4ccccc43)C2=O)ccc1Cl (stereo unspecified),57.4% (active)
15,COc1cccc(CN2CCNC(=O)C2CC(=O)N(C)CCc2ccccn2)c1 (stereo unspecified),1.29%
16,CCOc1ccc(CCNC(=O)C2=C(C)C(=O)OC23CCC(C)CC3)cc1OCC (stereo unspecified),5.17%
17,Fc1cc(F)c2nc(N3CCOCC3)sc2c1,-5.44%
18,CN(Cc1cc2cc(F)ccc2[nH]1)Cc1nc(-c2cnccn2)no1,-6.82%
19,Cc1ccc(S(=O)(=O)Nc2nc3ccccc3s2)cc1[N+](=O)[O-],-8.33%
20,CCOc1cc(C)c(Cl)cc1S(=O)(=O)n1nnc2ccccc21,1.2%
21,C=CCc1ccc(OCC(O)CN2CCN(Cc3ccccc3)CC2)c(OC)c1 (stereo unspecified),87.8% (active)
22,CCC(c1nnnn1Cc1ccco1)N(Cc1cc2cc(OC)ccc2[nH]c1=O)C1CCCCC1 (stereo unspecified),49.5%
23,S=C(NCC1CCCO1)N1CCN(c2ccc(Cl)c(Cl)c2)CC1 (stereo unspecified),17.8%
24,O=C(NCCc1ccccc1)C1CCN(S(=O)(=O)c2ccc(Br)s2)CC1,-1.73%
